Source: PubChem BioAssay (Tox21)
Active and inactive are the calls of the source. Unless noted, the call rests on the fitted dose curve; in most records, active means well fitted curve in the direction sought with a large enough effect in the repeat runs; inconclusive means weak or mixed curves; inactive means no such curve, though single readings can be large; an effect the other way counts as inactive or inconclusive.

Experiments:
[1] = qHTS assay for small molecule agonists of the p53 signaling pathway (AID 651631; calls by dose curve; further: nearly all actives have a fitted effect of over 15% in size; further: potency means the concentration at half of the fitted maximal effect)
Procedure, shortened: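 Agonist mode screen using a stably integrated beta-lactamase gene under p53 response elements in HCT-116 cells. Compound exposure lasts 16 h at 37 °C; fluorescence intensity is measured following 2 h FRET substrate loading.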

[2] = qHTS assay for small molecule agonists of the p53 signaling pathway - cell viability (AID 651633; calls by dose curve;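 further: p53RE-bla HCT reporter cells with a stable beta-lactamase p53 reporter; nearly all actives have a fitted effect of over 30% in size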)
Procedure, shortened: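 Viability counter-read: CellTiter-Glo luminescence (30 min, room temperature) in the same p53RE-bla plates. These plates had been exposed to compounds for 16 h at 37 C.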

[3] = qHTS assay for small molecules that induce genotoxicity in human embryonic kidney cells expressing luciferase-tagged ATAD5 - cell viability (AID 651634; calls by dose curve; further: nearly all actives have a fitted effect of over 25% in size)
Procedure, shortened: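 HEK293T ATAD5-luc cells, 2,000/well; compound 15.5 hr, 37C/5% CO2; CellTiter-Fluor 30 min, 37C; fluorescence read.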

[4] = qHTS assay for small molecule disruptors of the mitochondrial membrane potential - cell viability (AID 720634; calls by dose curve;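 further: human HepG2 liver cancer cells; nearly all actives have a fitted effect of over 20% in size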)
Procedure, shortened: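 Luminescence from CellTiter-Glo (ATP content) gave viability in HepG2 cells, read in the same wells as the MMP dye assay after 1 hr compound exposure at 37 C.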

[5] = qHTS assay for small molecule disruptors of the mitochondrial membrane potential (AID 720635)
Procedure, shortened: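 Mitochondrial membrane potential tracked with Mito-MPS dye, red aggregates (ex 540/em 590 nm) against green monomers (ex 490/em 535 nm). Compound treatment 1 hr at 37C, dye 30 min in HepG2.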

[6] = qHTS assay to test for compound auto fluorescence at 590 nm (red) in HepG2 cells (AID 720674)
Procedure, shortened: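 We screened compounds on adherent HepG2 cells, incubating them for an hour at 37 C in 5% CO2 before reading emission at 590 nm under 540 nm excitation; values reflect equivalence to Rose Bengal sodium fluorescence.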

[7] = qHTS assay to test for compound auto fluorescence at 535 nm (green) in HepG2 cells (AID 720675)
[8] = qHTS assay to test for compound auto fluorescence at 460 nm (blue) in HEK293 cells (AID 720678)
Procedure, shortened: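 Blue read-out at excitation 405 nm and emission 460 nm follows overnight compound exposure of HEK293 cells at 37C in 5% CO2. Activity is given as auto fluorescence equivalency to triamterene.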

[9] = qHTS assay to test for compound auto fluorescence at 590 nm (red) in HEK293 cells (AID 720679)
Procedure, shortened: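 Red channel, Ex/Em 540/590nm; signal expressed as equivalency to Rose Bengal sodium. HEK293, 2,000 cells/well, 10% dialyzed FBS; 23 nL compound pinned after 4-5 hr attachment; overnight 37C/5% CO2 before reading.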

[10] = qHTS assay to test for compound auto fluorescence at 535 nm (green) in HEK293 cells (AID 720680)
[11] = qHTS assay to test for compound auto fluorescence at 460 nm (blue) in HEK293 cell free culture (AID 720681)
Procedure, shortened: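 Blue fluorescence (Ex 405/Em 460 nm, triamterene-equivalent) was read immediately after pin transfer of compound or DMSO into medium (DMEM, 10% FBS) without cells.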

[12] = qHTS assay to test for compound auto fluorescence at 535 nm (green) in HEK293 cell free culture (AID 720682)
Procedure, shortened: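 No cells present: wells hold DMEM supplemented with 10% FBS, into which compound or vehicle is pinned. Green emission is then recorded (485 nm excitation, 535 nm emission) and scaled to fluorescein.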

[13] = qHTS assay to test for compound auto fluorescence at 590 nm (red) in HEK293 cell free culture (AID 720683)
Procedure, shortened: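 Red-channel autofluorescence of compounds in culture medium (DMEM, 10% FBS), no cells, measured at 540/590 nm. Rose Bengal sodium is the reference fluorophore for equivalence.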

[14] = qHTS assay to test for compound auto fluorescence at 590 nm (red) in HepG2 cell free culture (AID 720684)
Procedure, shortened: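 Cell-free; medium MEM + 10% FBS; compound or DMSO added by pintool; read Ex 540/Em 590 nm; Rose Bengal sodium as red reference fluorophore.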

[15] = qHTS assay to test for compound auto fluorescence at 460 nm (blue) in HepG2 cell free culture (AID 720685)
Procedure, shortened: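 Cell-free plates of MEM plus 10% FBS received 23 nL compound or DMSO vehicle; blue-channel (405/460 nm) intensity scored against triamterene as reference fluorophore.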

[16] = qHTS assay to test for compound auto fluorescence at 535 nm (green) in HepG2 cell free culture (AID 720686)
[17] = qHTS assay to test for compound auto fluorescence at 460 nm (blue) in HepG2 cells (AID 720687)
Procedure, shortened: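 Blue-channel autofluorescence (Ex/Em 405/460 nm, triamterene-equivalent) was measured after 1 hr compound exposure at 37 C, 5% CO2. Cells were HepG2, plated overnight at 37 C in MEM plus 10% FBS.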

[18] = qHTS assay for small molecules that induce genotoxicity in human embryonic kidney cells expressing luciferase-tagged ATAD5 (AID 651632); further: nearly all actives have a fitted effect of over 15% in size; further: potency means the concentration at half of the fitted maximal effect
Procedure, shortened: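 Luminescence read-out: after 16 hr compound exposure at 37C, ATAD5-luciferase HEK293T cells received Amplite, 30 min RT, then CCD imaging. A rise in signal marks genotoxic stress.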

[19] = molecular target: Glucocorticoid receptor (Homo sapiens) (UniProt P04150); assay: qHTS assay to identify small molecule antagonists of the glucocorticoid receptor (GR) signaling pathway (AID 720692; active means well fitted inhibition curve with a large enough effect in the signal ratio in the repeat runs, not every such curve was filed as active; inconclusive means weak or mixed curves, or effect the other way; inactive means no such curve, though single readings can be large or run the other way; the % refers to the signal ratio; further: potency means the concentration at half of the fitted maximal effect)
Sequence of Glucocorticoid receptor (Homo sapiens) (P04150 whole entry, looked up): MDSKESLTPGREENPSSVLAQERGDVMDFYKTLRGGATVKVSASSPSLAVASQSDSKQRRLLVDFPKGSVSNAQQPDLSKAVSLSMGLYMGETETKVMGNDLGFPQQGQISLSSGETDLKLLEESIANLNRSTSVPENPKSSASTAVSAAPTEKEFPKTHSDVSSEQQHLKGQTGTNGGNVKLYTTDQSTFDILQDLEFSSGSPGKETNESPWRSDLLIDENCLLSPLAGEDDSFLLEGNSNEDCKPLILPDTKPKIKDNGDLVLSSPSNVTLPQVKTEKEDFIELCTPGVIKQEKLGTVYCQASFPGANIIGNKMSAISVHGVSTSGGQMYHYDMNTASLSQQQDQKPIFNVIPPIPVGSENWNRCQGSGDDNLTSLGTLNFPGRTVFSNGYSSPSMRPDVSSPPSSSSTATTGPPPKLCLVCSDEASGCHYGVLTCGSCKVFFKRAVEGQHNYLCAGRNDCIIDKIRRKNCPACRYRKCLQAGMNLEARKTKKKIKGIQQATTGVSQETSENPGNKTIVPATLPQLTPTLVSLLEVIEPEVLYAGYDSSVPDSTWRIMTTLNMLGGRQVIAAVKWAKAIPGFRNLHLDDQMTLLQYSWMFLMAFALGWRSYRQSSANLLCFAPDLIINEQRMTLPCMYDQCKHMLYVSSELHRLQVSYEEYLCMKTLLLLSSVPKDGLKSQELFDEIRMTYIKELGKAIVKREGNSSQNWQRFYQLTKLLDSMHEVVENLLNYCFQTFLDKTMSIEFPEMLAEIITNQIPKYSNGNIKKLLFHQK
Procedure, shortened: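 Read-out: beta-lactamase FRET substrate fluorescence, 2 h at room temperature, in HeLa cells stably carrying a GRE-driven bla reporter. Compounds were co-incubated with 5 nM dexamethasone agonist (final) for 18 h at 37 C.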

[20] = molecular target: Glucocorticoid receptor (Homo sapiens) (UniProt P04150); assay: qHTS assay to identify small molecule agonists of the glucocorticoid receptor (GR) signaling pathway (AID 720691; active means well fitted activation curve with a large enough effect in the signal ratio in the repeat runs, not every such curve was filed as active; inconclusive means weak or mixed curves, or effect the other way; inactive means no such curve, though single readings can be large or run the other way; the % refers to the signal ratio; further: potency means the concentration at half of the fitted maximal effect); conditions: GR-bla HeLa, beta-lactamase reporter ratio, 18 h; activation: at 62.4 µM (top of the series) unless noted
Procedure, shortened: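 HeLa GR-bla reporter line; cells pre-incubated 4 h, compound in DMSO 18 h at 37 C; LiveBLAzer B/G FRET substrate 2 h RT; fluorescence intensity read-out.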
On the % scale 0 is the no-effect control and ±100 the full control effect.

CN(C)c1ccc(CCO)cc1
inactive: Potency [1] | Potency [2] | Potency [3] | Potency [4] | Potency [5] | Potency [6] | Potency [7] | outcome [8] | Potency [9] | outcome [10] | outcome [11] | outcome [12] | Potency [13] | Potency [14] | outcome [15]

O=C1OC(=O)C2C3C=CC(C3)C12 (configuration not stated)
inactive: Potency [1] | Potency [2] | Potency [3] | Potency [4] | Potency [5] | Potency [6] | Potency [7] | Potency [9] | outcome [10] | outcome [11] | outcome [12] | Potency [13] | Potency [14] | outcome [15] | Potency [16] | outcome [17]

COc1cc(C(=O)OCCCN2CCCN(CCCOC(=O)c3cc(OC)c(OC)c(OC)c3)CC2)cc(OC)c1OC
active: Potency [18] 8.41 µM
inactive: Potency [1] | Potency [3] | Potency [4] | outcome [8] | Potency [9] | outcome [10] | outcome [11] | outcome [12] | Potency [13] | outcome [15] | Potency [16] | outcome [17] | Potency [19]

C[C@H]1C[C@H]2[C@@H]3CCC4=CC(=O)C=C[C@]4(C)[C@@]3(Cl)[C@@H](O)C[C@]2(C)[C@@]1(O)C(=O)CO
inactive: Potency [1] | Potency [2] | Potency [3] | Potency [4] | Potency [5] | Potency [6] | Potency [7] | Potency [9] | outcome [10] | outcome [11] | outcome [12] | Potency [14] | outcome [15] | Potency [16] | outcome [17]

CCCCC(CC)COC(=O)COc1ccc(Cl)cc1Cl (configuration not stated)
inactive: Potency [1] | Potency [2] | Potency [3] | Potency [4] | Potency [5] | Potency [6] | Potency [7] | outcome [8] | Potency [9] | outcome [10] | outcome [11] | outcome [12] | Potency [13] | Potency [14] | outcome [15] | Potency [16] | outcome [17] | Potency [20] | Potency [19]

CCn1cc(C(=O)O)c(=O)c2cnc(N3CCNCC3)nc21
inactive: Potency [1] | Potency [2] | Potency [3] | Potency [4] | Potency [5] | fluorescence, relative to Rose Bengal [6] 0.305% [at 18.6 µM] | fluorescence, % of fluorescein control [7] -0.0874% [at 18.6 µM] | fluorescence, % of triamterene [8] -0.0251% [at 18.6 µM] | fluorescence, % of fluorescent control [9] -0.324% [at 18.6 µM] | fluorescence, % of fluorescein [10] 0.0376% [at 18.6 µM] | fluorescence, % of fluorescent control [11] 6.27% [at 18.6 µM] | activity change [12] 0.0637% [at 18.6 µM] | fluorescence, % of fluorescent control [13] -0.371% [at 18.6 µM] | fluorescence, % of Rose Bengal [14] -0.185% [at 18.6 µM] | fluorescence, % of fluorescein control [16] 0.152% [at 18.6 µM] | fluorescence, % of fluorescent control [17] -0.128% [at 18.6 µM]

COC(C)(C)CCO
inactive: Potency [1] | Potency [2] | Potency [3] | Potency [4] | Potency [5] | Potency [6] | Potency [7] | Potency [9] | outcome [10] | outcome [11] | outcome [12] | Potency [13] | Potency [14] | outcome [15] | Potency [16] | outcome [17] | Potency [20] | Potency [19]

CCCCC(=O)OCC(=O)[C@H]1[C@H](C)C[C@H]2[C@@H]3C[C@H](F)C4=CC(=O)C=C[C@]4(C)[C@@]3(F)[C@@H](O)C[C@@]21C
inactive: Potency [1] | Potency [18] | Potency [2] | Potency [4] | Potency [6] | Potency [7] | Potency [9] | outcome [10] | outcome [11] | outcome [12] | Potency [13] | Potency [14] | outcome [15] | Potency [16] | outcome [17]
active: Potency [20] 0.0076 µM [inconclusive]

NC(=O)C(c1ccccc1)(c1ccccc1)[C@@H]1CCN(CCc2ccc3c(c2)CCO3)C1
inactive: Potency [1] | Potency [18] | Potency [3] | Potency [4] | Potency [6] | Potency [7] | outcome [8] | Potency [9] | outcome [10] | outcome [11] | outcome [12] | Potency [13] | Potency [14] | outcome [15] | Potency [16] | outcome [17] | Potency [19]

CN1C[C@H]2c3ccccc3Oc3ccc(Cl)cc3[C@@H]2C1
active: Potency [1] 29.8 µM
inactive: Potency [2] | Potency [3] | Potency [4] | Potency [5] | Potency [6] | Potency [7] | Potency [9] | outcome [10] | outcome [11] | outcome [12] | Potency [13] | Potency [14] | outcome [15] | Potency [16]

CC(C)OC(=O)C(C)N(C(=O)c1ccccc1)c1ccc(F)c(Cl)c1 (configuration not stated)
inactive: Potency [1] | Potency [18] | Potency [2] | Potency [6] | Potency [7] | Potency [9] | outcome [10] | outcome [11] | Potency [13] | Potency [14] | Potency [16] | outcome [17]
active: Potency [19] 43.6 µM

O=C1[C@H]2CCCC[C@H]2C(=O)N1CCCCN1CCN(c2nsc3ccccc23)CC1
inactive: Potency [1] | Potency [2] | Potency [3] | Potency [4] | Potency [6] | Potency [7] | outcome [8] | Potency [9] | outcome [10] | outcome [11] | outcome [12] | Potency [13] | Potency [14] | outcome [15] | outcome [17]

CCC(C)O (configuration not stated)
inactive: Potency [1] | Potency [2] | Potency [3] | Potency [4] | Potency [6] | Potency [7] | Potency [9] | outcome [10] | outcome [11] | Potency [13] | outcome [15] | Potency [16] | outcome [17] | Potency [19]

C#C[C@]1(O)CC[C@H]2[C@@H]3CCc4cc(OC5CCCC5)ccc4[C@H]3CC[C@@]21C
inactive: Potency [1] | Potency [2] | Potency [3] | Potency [4] | Potency [6] | Potency [7] | outcome [8] | Potency [9] | outcome [10] | outcome [11] | outcome [12] | Potency [13] | outcome [15] | Potency [16]

CNCCCN1c2ccccc2CCc2ccccc21
inactive: Potency [1] | Potency [18] | Potency [2] | Potency [4] | fluorescence, % of fluorescein control [7] 0.0155% [at 18.6 µM] | fluorescence, % of fluorescent control [9] 0.0732% [at 18.6 µM] | fluorescence, % of fluorescein [10] -0.0036% [at 18.6 µM] | fluorescence, % of fluorescent control [11] 0.0048% [at 18.6 µM] | activity change [12] 0.0761% [at 18.6 µM] | fluorescence, % of Rose Bengal [14] 0.569% [at 18.6 µM] | fluorescence, % of fluorescent control [15] 0.0158% [at 18.6 µM] | fluorescence, % of fluorescein control [16] -0.0226% [at 18.6 µM] | fluorescence, % of fluorescent control [17] 0.0417% [at 18.6 µM]

O=C(c1ccc(F)cc1)C1CCN(CCn2c(=S)[nH]c3ccccc3c2=O)CC1
inactive: Potency [1] | Potency [18] | Potency [2] | Potency [4] | Potency [6] | outcome [8] | Potency [9] | outcome [10] | outcome [11] | outcome [12] | Potency [13] | Potency [14] | outcome [15] | Potency [16] | outcome [17] | Potency [20] | Potency [19]
